For 62 compounds, inhibition results are on record in ChEMBL document CHEMBL4808148, “HDAC6 screening dataset using tau-based substrate in an enzymatic assay yields selective inhibitors and activators” (2021).

About 390 (7%) of roughly 5,600 compounds showed an effect of 50% or more. The sample holds strong results, similar compounds and a random draw of the others, so the mix is not that of the screen.

One may read the inhibition as the relative decrease from the control value, in per cent.

The target in this assay is T1, Protein deacetylase HDAC6 (Homo sapiens) (UniProt Q9UBN7).
T1 sequence (whole entry): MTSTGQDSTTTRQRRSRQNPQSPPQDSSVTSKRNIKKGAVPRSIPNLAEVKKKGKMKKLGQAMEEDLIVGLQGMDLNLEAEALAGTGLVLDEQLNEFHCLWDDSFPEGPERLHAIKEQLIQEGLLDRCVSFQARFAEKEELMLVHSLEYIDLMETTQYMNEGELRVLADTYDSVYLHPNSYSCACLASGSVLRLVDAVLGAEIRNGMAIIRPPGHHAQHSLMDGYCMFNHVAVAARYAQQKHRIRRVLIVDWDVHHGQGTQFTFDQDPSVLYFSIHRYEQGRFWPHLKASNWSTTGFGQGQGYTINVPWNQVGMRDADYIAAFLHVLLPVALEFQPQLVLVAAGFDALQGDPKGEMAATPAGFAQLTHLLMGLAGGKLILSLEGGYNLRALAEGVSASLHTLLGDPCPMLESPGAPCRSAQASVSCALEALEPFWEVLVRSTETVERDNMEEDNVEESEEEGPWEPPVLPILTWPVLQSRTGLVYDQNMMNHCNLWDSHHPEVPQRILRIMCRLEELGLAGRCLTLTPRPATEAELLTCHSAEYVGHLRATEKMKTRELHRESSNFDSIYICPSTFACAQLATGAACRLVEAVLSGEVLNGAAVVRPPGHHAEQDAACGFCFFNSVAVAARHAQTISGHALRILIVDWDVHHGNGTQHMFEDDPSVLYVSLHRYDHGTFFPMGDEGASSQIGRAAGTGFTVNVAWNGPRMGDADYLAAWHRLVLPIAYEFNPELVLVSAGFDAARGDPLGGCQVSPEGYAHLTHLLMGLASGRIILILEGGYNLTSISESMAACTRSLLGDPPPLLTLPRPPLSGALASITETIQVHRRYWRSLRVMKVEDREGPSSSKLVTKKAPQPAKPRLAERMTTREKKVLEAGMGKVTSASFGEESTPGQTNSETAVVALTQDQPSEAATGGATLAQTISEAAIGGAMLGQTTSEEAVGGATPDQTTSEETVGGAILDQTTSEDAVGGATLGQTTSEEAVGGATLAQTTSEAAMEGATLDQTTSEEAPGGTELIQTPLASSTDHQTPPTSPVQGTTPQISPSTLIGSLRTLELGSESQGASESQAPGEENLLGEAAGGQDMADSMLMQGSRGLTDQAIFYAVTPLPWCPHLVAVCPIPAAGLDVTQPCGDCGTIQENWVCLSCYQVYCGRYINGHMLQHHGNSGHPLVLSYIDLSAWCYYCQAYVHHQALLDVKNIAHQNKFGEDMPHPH
The following applies: at 10 µM.
Regarding `CC[N+](C)(CC)CCC[n+]1c(-c2ccccc2)c2cc(N)ccc2c2ccc(N)cc21`, the inhibition worked out at 60.2%.
Regarding `Nc1nc(NC2CC2)c2ncn([C@H]3C=C[C@@H](CO)C3)c2n1`, the inhibition amounted to -5.79%.
In the case of `N=C(N)NCCC[C@H](N)C(=O)O`, the inhibition was determined as 3.94%.
For `O=C(CCn1cnc2c(=O)[nH]cnc21)Nc1ccc(C(=O)O)cc1`, the inhibition turned out to be 11.5%.
Consider `Cc1nc2ccc(-n3ncc(C(=O)c4cc5ccccc5[nH]4)c3N)cc2[nH]1`, for which the inhibition was 100%.
`O=C1N[C@H](C(=O)O)CS1`: the inhibition worked out at 9.69%.
Regarding `Cc1cc(C)nc(NS(=O)(=O)c2ccc(NC(=S)NC(=O)COc3ccc(Br)cc3Cl)cc2)n1`, the inhibition turned out to be 19.5%.
With `Cc1ccccc1N1CCN(S(=O)(=O)CC23CCC(C[C@@H]2NC(=O)[C@@H](N)CCS(C)(=O)=O)C3(C)C)CC1` (some centres not stated) the figure was 2.99%.
As for `O=C([O-])[C@H]1O[C@H](O)[C@H](O)[C@@H](O)[C@@H]1O.[Na+]`, the figure is 1.38%.
Take `O=C1NC(=S)NC(=O)C1C(=O)Nc1ccccc1`: the inhibition was determined as 96.3%.
Regarding `CCOC(=O)[C@H](CCc1ccccc1)N[C@@H](C)C(=O)N1Cc2cc(OC)c(OC)cc2C[C@H]1C(=O)O`, the inhibition is -0.68%.
On to `Oc1cc(CNC(=S)/C=C/c2cc(O)c(O)c(Br)c2)cc(O)c1O`, for which the inhibition was 36%.
As for `c1ccc(CCNc2nc(-c3ccccc3)cs2)cc1`, the figure is 79.1%; as for `Cc1ccc2c(c1)Cc1c(C(=O)NN3CCCCC3)nn(-c3ccc(Cl)cc3Cl)c1-2`, 1.48%.
On to `CCOC(=O)C1=C(N)Oc2ccc(Br)cc2C1C(C#N)C(=O)OCC` (configuration not stated), for which the inhibition amounted to 27.8%.
As for `O=c1c2c[nH]c3ccccc3c-2nn1-c1ccc(Cl)cc1`, the inhibition was determined as 97.1%.
With `COc1cc2c(cc1OC)CN(C(=O)/C=C/c1c(-c3ccccc3)n(C)c3ncccc13)CC2`, the inhibition is 33.3%.
`CN1CCN(c2ccc3[nH]c(-c4ccc5[nH]c(-c6ccc(O)cc6)nc5c4)nc3c2)CC1`: the inhibition turned out to be 64%.
With `N[C@@H]1CCN(c2cccnc2)C1`, the inhibition was 18.5%.
As to `CCCCN1[C@@H]2CC[C@H]1C[C@@H](OC(c1ccc(F)cc1)c1ccc(F)cc1)C2`, the inhibition was 7.33%.
In the case of `COc1cc([C@@H]2c3cc4c(cc3[C@@H](O[C@@H]3O[C@@H]5CO[C@@H](C)O[C@H]5[C@H](O)[C@H]3O)[C@H]3COC(=O)[C@H]23)OCO4)cc(OC)c1OP(=O)(O)O`, the inhibition was 5.48%.
As to `OCCN1CCN(CCCN2c3ccccc3Sc3ccc(C(F)(F)F)cc32)CC1`, the inhibition is 86.6%.
On to `Nc1ccc(C(=O)OCC(O)CO)cc1` (configuration not stated), for which the inhibition is 14.1%.
Consider `O=C(Nc1cc(C(F)(F)F)cc(C(F)(F)F)c1)c1cc(Cl)ccc1O`, for which the inhibition was found to be 3.28%.
Regarding `CCCCCCCCCCCCCCCC(=O)OCCC1CCN(CCCN2c3ccccc3Sc3ccc(S(=O)(=O)N(C)C)cc32)CC1`, the inhibition was 9.91%.
In the case of `COc1ccc(Nc2ccn(-c3ccccc3)n2)cc1`, the inhibition was found to be 101%.
With `N[C@@H](CSCCCO)C(=O)O`, the inhibition was determined as 24.6%.
Turning to `Cc1c(N)cccc1Cn1ccc(OCCc2cccs2)cc1=O`, the inhibition was -7.53%.
Regarding `CCc1nc(C)ccc1O`, the inhibition was 3.81%.
On to `CSc1nc(N)cc(Oc2ccc(-c3nnc(Nc4cccc(C(F)(F)F)c4)[nH]3)cc2)n1`, for which the inhibition came out at 10.4%.
`CCc1c(C(=O)C(N)=O)c2c(OCC(=O)O)cccc2n1Cc1ccccc1`: the inhibition is 20%.
Regarding `O=C1CCC(c2ccccc2)(C2CCN(Cc3ccc(I)cc3)CC2)C(=O)N1` (configuration not stated), the inhibition is -1.98%.
For `Cn1cncc1[C@@](N)(c1ccc(Cl)cc1)c1ccc2c(c1)c(-c1cccc(Cl)c1)cc(=O)n2C`, the inhibition is -5.64%.
As to `O=C(NCCN1CCC2(CC1)C(=O)NCN2c1cccc(F)c1)c1ccc(F)c(F)c1`, the inhibition was 7.38%.
Take `COc1ccc(NS(=O)(=O)c2ccc(/N=N/c3ccc(O)c(C(=O)O)c3)cc2)nn1`: the inhibition was found to be 35.8%.
On to `COc1ccc(-n2nc3c4c([nH]cc-3c2=O)CCCCC4)cc1`, for which the inhibition turned out to be 40.9%.
In the case of `CC(C)[C@@H](C)/C=C/[C@@H](C)[C@H]1CC[C@H]2C3=CC=C4C[C@@H](O)CC[C@]4(C)[C@H]3CC[C@]12C`, the inhibition was 26.6%.
With `COc1cccc2c1C(=O)c1c(O)c3c(c(O)c1C2=O)C[C@@](O)(/C(CO)=N/NC(=O)CCCCCN1C(=O)C=CC1=O)C[C@@H]3O[C@H]1C[C@H](N)[C@H](O)[C@H](C)O1` the figure was 26.7%; with `CCNC(=O)[C@@H]1CCCN1C(=O)[C@H](CCCNC(=N)N)NC(=O)[C@H](CC(C)C)NC(=O)[C@@H](C)NC(=O)[C@H](Cc1ccc(O)cc1)NC(=O)[C@H](CO)NC(=O)[C@H](Cc1c[nH]c2ccccc12)NC(=O)[C@H](Cc1cnc[nH]1)NC(=O)[C@@H]1CCC(=O)N1`, 41.1%.
For the compound `Nc1ncnc2c1c(-c1cnc3[nH]ccc3c1)nn2C1CCCC1`, the inhibition was found to be 27.2%.
As to `CCCCCCCCCCCCCCCCCC[S+](CCC)c1ccccc1C(=O)OCC` (configuration not stated), the inhibition turned out to be 21%.
As for `Nc1nc(=O)c2sc(=O)n([C@@H]3O[C@H](CO)[C@@H](O)[C@H]3O)c2[nH]1`, the inhibition was determined as 7.72%.
As for `Cc1cc(C(=O)Nc2cccc(C(=O)Nc3cccc(C(F)(F)F)c3)c2)on1`, the inhibition was 16.4%.
For `Cc1cc(Nc2ncnc3ccc(-c4ccc(CNCCS(C)(=O)=O)o4)cc23)ccc1Oc1ccn2ncnc2c1`, the inhibition is 2.93%.
In the case of `COc1cccc2c1c(O)c(C(=O)N(C)c1ccc(C(F)(F)F)cc1)c(=O)n2C`, the inhibition came to -4.13%.
On to `CCOC(=O)c1c(/C(C#N)=C\N)c2ccc(Cl)c(Cl)c2n1C`, for which the inhibition is 0.46%.
As to `CC(C1=C(CCN(C)C)Cc2ccccc21)c1ccccn1` (configuration not stated), the inhibition was -6.73%.
For `C/C(=C(/CCOC(=O)C(C)C)SS/C(CCOC(=O)C(C)C)=C(\C)N(C=O)Cc1cnc(C)nc1N)N(C=O)Cc1cnc(C)nc1N`, the inhibition is 9.58%.
For `CCCCc1ccc(C(N)=O)nc1`, the inhibition turned out to be 32.3%.
For `CCCCCN(CCCOC)C(=O)[C@@H](CCC(=O)O)NC(=O)c1ccc(Cl)c(Cl)c1`, the inhibition was 9.58%.
As for `CCC(C)c1ccc(NC(=O)Cn2cnc3c2c(=O)n(C)c(=O)n3C)cc1` (configuration not stated), the figure is 18.1%; as for `CCCSc1ccc2[nH]c(NC(=O)OC)nc2c1`, 58.8%; as for `COC(=O)/C=C/C(=O)OCCN1C(=O)CCC1=O`, -0.93%.
`N=C(NCCC[C@H](N)C(=O)O)N[N+](=O)[O-]`: the inhibition was found to be 104%.
Turning to `CCC(CC)C(c1ccc(Nc2nc3ccccc3s2)cc1)n1cncn1` (configuration not stated), the inhibition worked out at 11.9%.
With `Cc1c[nH]c2ncnc(N3CCC(CN)(C(=O)Nc4cccc(OC(=O)N(C)C)c4)CC3)c12`, the inhibition was determined as 25.2%.
On to `NC1=NC(=O)N([C@H]2C[C@H](O)[C@@H](CO)O2)CN1`, for which the inhibition was 19.8%.
On to `CSc1ccccc1OCC(O)CNC(C)C` (configuration not stated), for which the inhibition worked out at 8.76%.
In the case of `CC1(C)CC[C@]2(C(=O)O)CC[C@]3(C)[C@H](C(=O)C=C4[C@@]5(C)C=C(C#N)C(=O)C(C)(C)[C@@H]5CC[C@]43C)[C@@H]2C1`, the inhibition was 11.2%.
For the compound `O=C(NC1(c2ccccc2)CC1)c1c(CN2CCC(N3CCCCC3)CC2)c(-c2cccc(C(F)(F)F)c2)nc2cc(Br)ccc12`, the inhibition was determined as 35.2%.
For `C[C@H](N)Cc1c[nH]cn1`, the inhibition came to 7.87%.
As to `CCc1oc2ccccc2c1C(=O)c1ccc(OCC(=O)O)cc1`, the inhibition stood at -6.7%.
